Screens from PubChem BioAssay.
This is a sample that favours compounds with a hit; in the whole collection about 6.6% have one here.
Anthrax LF inh2: blocks Bacillus anthracis lethal factor protease. 0.12% of 360,000 active. multiplex microsphere protease cleavage assay, LF. inhibition, % at 10 µM. P15917. AID 588501
GDH-TPI inh: inhibits GDH-TPI coupling enzymes, artifact for Mtb FBA screen; GDH-TPI coupled enzyme counterscreen, NADH absorbance; inhibition, % at 4.8 µM; 1.2% of 360,000 active; AID 588335; in the data active = inhibition above about 30%
BoNT-F LC inh: inhibitors of Botulinum neurotoxin F light chain protease; Multiplex microsphere protease cleavage assay, flow cytometry; inhibition, % at 10 µM; 0.22% of 360,000 active; in the data active = inhibition above about 35%, passing the limit was not always enough; inconclusive = no clear call, values can overlap the other calls
BoNT-A LC inh2: inhibitors of Botulinum neurotoxin A light chain protease | inhibition, % at 10 µM | multiplex microsphere protease substrate cleavage, flow cytometry | 0.17% of 360,000 active
FBA Mtb inh: Mtb fructose-bisphosphate aldolase inhibition; 2.3% of 360,000 active; purified M. tuberculosis FBA, fluorescence read-out; inhibition, % at 1 µM; in the data active = inhibition above about 27%
Target sequence (P9WQA3 whole entry, looked up): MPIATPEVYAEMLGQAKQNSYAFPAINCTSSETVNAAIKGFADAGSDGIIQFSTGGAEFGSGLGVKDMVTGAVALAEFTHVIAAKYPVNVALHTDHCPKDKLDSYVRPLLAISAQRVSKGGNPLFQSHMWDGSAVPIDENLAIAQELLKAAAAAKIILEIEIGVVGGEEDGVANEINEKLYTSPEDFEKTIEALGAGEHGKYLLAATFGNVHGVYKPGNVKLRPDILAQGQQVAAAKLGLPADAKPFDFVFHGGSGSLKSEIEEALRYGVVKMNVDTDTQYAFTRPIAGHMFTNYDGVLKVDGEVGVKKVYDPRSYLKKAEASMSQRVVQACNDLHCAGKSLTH
Autofluor counter: compound fluorescence in toxin protease inhibitor counterscreen; compound autofluorescence counterscreen, microsphere flow cytometry; active compounds read high; fluorescence intensity (concentration not given with the values); 3.1% of 360,000 active; AID 624483; in the data active = fluorescence intensity above about 16000; inconclusive = no clear call, values can overlap the other calls
Numbers stand for hits; - = inactive; ? = inconclusive; . = no result given; + = active, no number. Rule as the data show it, unless noted: active = inhibition above about 30%; inconclusive = no clear call, values can overlap the other calls; inactive = below that.

SMILES	Anthrax LF inh2	GDH-TPI inh	BoNT-F LC inh	BoNT-A LC inh2	FBA Mtb inh	Autofluor counter
Cc1ccc(NC(=O)C(c2ccccc2)N(C)C)cc1Cl (stereo not drawn)	-	-	-	-	-	-
COc1ccc(-c2cc(=O)[nH]c(=S)[nH]2)cc1	-	-	-	-	-	-
Cc1cccc(CSc2nnc(-c3ccco3)o2)c1	-	-	-	-	-	-
CC(NC(=O)c1ccc(F)cc1)C(c1cccs1)N1CCN(C)CC1 (stereo not drawn)	-	-	-	-	-	21892
CC(=O)N1c2ccc(S(=O)(=O)N3CCCC3)cc2CC1C(=O)Nc1cc(C)cc(C)c1 (stereo not drawn)	?	-	?	?	-	-
Cc1ccc(NC(=O)c2cc(C)on2)cc1	-	-	-	-	-	20978
Cc1ccc(-c2csc(N/N=C/c3ccco3)n2)cc1	-	-	-	-	-	23231
Cc1ccc(C(=O)N/C(=C\c2cccs2)C(=O)NCCc2c[nH]c3ccccc23)cc1C	-	-	-	-	-	16774
CCN(CC)S(=O)(=O)c1ccc(N2CCOCC2)c(NC(=O)c2ccc(N3CCCC3=O)cc2)c1	-	-	-	-	-	-
CCNC(=O)n1nccc1C(C)Oc1cccc(C(F)(F)F)c1 (stereo not drawn)	-	-	-	-	-	21560
COCc1cc(=O)n2c([nH]c3ccccc32)c1C#N	-	-	-	-	+	-
CCOCCCNC(=O)c1c(C)[nH]c(C(=O)OCC)c1C	-	-	-	-	-	16166
CCCCSCc1ccc(C(=O)O)o1	-	-	-	-	-	20913
COC(=O)c1ccccc1NC(=S)NC(=O)COc1ccccc1Cl	-	-	-	?	-	20710
COc1ccccc1-c1cc(C(=O)N2CCCc3ccccc32)no1	-	-	-	-	-	-
Cc1ccc(S(=O)(=O)NC(C(=O)Oc2cc3oc(=O)cc(C)c3cc2Cl)C(C)C)cc1 (stereo not drawn)	-	-	-	-	+	-
Cc1cccc(NC(=O)C2CC(=O)N/C(=N/N=C/c3ccco3)S2)c1 (stereo not drawn)	-	57.0	-	-	-	-
Cc1cccc(NC(=O)c2cc(-c3ccc(C)c(C)c3O)n[nH]2)c1	-	-	-	-	-	-
COc1ccc(-c2cn[nH]c2N)c(OC)c1	-	-	-	-	-	17696
COCCN1C(=O)CCC1(C)C(=O)Nc1c(C)cccc1C (stereo not drawn)	-	.	-	-	-	-
Cc1ccc(-c2nnc(N3CCN(C(=O)COc4ccccc4)CC3)c3ccccc23)cc1	-	-	-	-	-	16269
O=C(COC(=O)c1ccccc1C(=O)c1ccc(Cl)c([N+](=O)[O-])c1)NC1CCCCCC1	-	-	-	-	-	23481
COc1ccccc1N1CCN(C(=O)/C=C/c2c(Cl)nc3ccccn23)CC1	-	47	-	-	-	-
CCOC(=O)Cc1csc(NS(=O)(=O)c2ccc([N+](=O)[O-])cc2)n1	-	-	-	-	-	-
O=C(CCCc1ccccc1)NCCCN1CCOCC1	-	-	-	-	-	22241
SMILES	Anthrax LF inh2	GDH-TPI inh	BoNT-F LC inh	BoNT-A LC inh2	FBA Mtb inh	Autofluor counter
Cc1c(-c2nc(N)nc(Nc3ccccc3F)n2)oc2ccccc12	-	-	-	-	-	24893
COC(=O)c1sc(-c2ccc(C(C)(C)C)cc2)cc1NC(=O)c1ccccc1C(=O)O	-	-	?	-	-	-
COc1ccc(-c2cc(C(=O)O)sc2C)cc1	-	-	-	-	-	-
Cc1cccc(NC(=O)c2cccc(N3C(=O)CCC3=O)c2)c1	-	-	-	-	-	-
CN=CC1=C(O)c2ccccc2C1=O	-	35.4	-	-	-	-
CC(C)c1ccc(CC(C)C2C3=C(CCCC3=O)OC3=C2C(=O)CCC3)cc1 (stereo not drawn)	-	-	-	-	-	-
O=C(N/N=C/c1ccco1)/C(=C/c1cccc([N+](=O)[O-])c1)NC(=O)c1ccccc1	-	-	-	-	-	22258
CCCCOP(=O)(OCCCC)C1(C)CC(=O)CC(C)(C)C1 (stereo not drawn)	-	-	-	-	-	-
C=CCN(CC=C)c1nc2ccccc2nc1C(C#N)C(=O)OC(C)C (stereo not drawn)	-	-	-	-	36	-
OC[C@@H]1CN(Cc2ccc(-c3ccccc3)cc2)C[C@H](n2cnc3c(NCc4ccco4)ncnc32)O1	-	-	-	-	-	-
COc1ccc(-c2cc(C(F)F)n3ncc(C(=O)N4CCN5CCCC5C4)c3n2)cc1 (stereo not drawn)	-	-	-	-	-	17221
CCCOc1ccc(/C=C/C(=O)Nc2ccc([N+](=O)[O-])cc2C)cc1	-	-	-	-	-	-
Clc1ccc(Cc2ccccc2)nn1	-	-	-	-	-	21162
CC(=O)c1ccc(N2CCN(C(=O)c3cc(-c4cccnc4)nc4ccc(Br)cc34)CC2)cc1	-	46.3	-	-	-	-
Cc1ccc(C(=O)NCC(=O)NCCCc2ccccc2)cc1	-	-	-	-	-	-
O=C1CC(SC(=S)C2CCCC2=O)C(=O)N1 (stereo not drawn)	-	-	-	-	-	-
CC1CCCN(c2nc3nonc3nc2N2CCCC(C)C2)C1 (stereo not drawn)	-	-	-	-	-	-
COc1cccc2sc(Nc3nc(-c4ccncc4)cs3)nc12	-	38	-	-	-	-
COC(=O)C12CCc3c(ccc4cc(OC)ccc34)C1=CC(=O)C2 (stereo not drawn)	-	45	-	-	+	-
O=C(CCN1C(=O)S/C(=C\c2ccccc2)C1=O)NC1CCS(=O)(=O)C1 (stereo not drawn)	-	36	-	-	-	-
O=C(NCCCN1CCOCC1)c1ccc2c(c1)N(Cc1c(F)cccc1Cl)C(=O)CS2	-	-	-	-	-	-
Cc1oc2c(CN3CCC(C)CC3)c(O)ccc2c(=O)c1-c1ccccc1	-	-	-	-	181	-
Cc1ccc(S(=O)(=O)NCc2nnc(SCC(=O)Nc3cccc(C)c3C)n2C)cc1	-	-	-	-	-	21005
CCN(CC)S(=O)(=O)c1ccc(Cl)c(C(=O)OC)c1	-	-	-	?	-	17005
Cc1ccc2c(c1)sc1nc(=O)ccn12	-	-	-	-	-	-
SMILES	Anthrax LF inh2	GDH-TPI inh	BoNT-F LC inh	BoNT-A LC inh2	FBA Mtb inh	Autofluor counter
COc1ccc(CC(=O)Nc2ccc(F)c(F)c2F)cc1S(=O)(=O)N1CCOCC1	-	-	-	-	-	-
CC1CCCN(S(=O)(=O)c2cccc(C(=O)NCCCN3CCCC3=O)c2)C1 (stereo not drawn)	-	-	-	-	-	-
Clc1ccc(CNCCCSc2ncccn2)cc1Cl	-	-	-	-	-	-
COc1ccc(CNC(C)C(=O)Nc2ccc3ccccc3c2)cc1OC (stereo not drawn)	-	-	-	-	-	-
O=C(Nc1sc2c(c1C(=O)NCC(O)CO)CCCC2)c1ccccc1 (stereo not drawn)	-	-	-	-	-	-
CCN(CCCn1c(SCC#N)nc2ccccc2c1=O)c1ccccc1	-	-	-	-	-	19328
Cn1c(=O)[nH]c(=O)c2c1nc(Br)n2CCSc1nc2ccccc2o1	-	-	-	?	-	22279
O=S(=O)(NCC1CCCO1)c1ccc(-c2ccc(Cl)cc2)cc1 (stereo not drawn)	-	-	-	-	-	-
